Results with a measured potency or affinity are listed apart. Active and inactive are the calls of the source.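 Rule for the calls: active = compounds lowering fluorescence whose fitted half-maximal dose is at most twice the top valid dose; inconclusive = flat fit between -70% and -30%, or poor curve fit; inactive = the rest.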

The target of the test is Caspase-8 (Homo sapiens) (UniProt Q14790). Kind of test: caspase-8 inhibition counter-screen, dose response, selectivity assay for caspase-6 inhibitor project, biochemical, Z-IETD-R110 fluorescence, cherry-picked samples (AID 743294). On the technique in general: Counterscreens check selectivity or assay interference.
Sequence of Caspase-8 (Homo sapiens) (Q14790 whole entry, looked up): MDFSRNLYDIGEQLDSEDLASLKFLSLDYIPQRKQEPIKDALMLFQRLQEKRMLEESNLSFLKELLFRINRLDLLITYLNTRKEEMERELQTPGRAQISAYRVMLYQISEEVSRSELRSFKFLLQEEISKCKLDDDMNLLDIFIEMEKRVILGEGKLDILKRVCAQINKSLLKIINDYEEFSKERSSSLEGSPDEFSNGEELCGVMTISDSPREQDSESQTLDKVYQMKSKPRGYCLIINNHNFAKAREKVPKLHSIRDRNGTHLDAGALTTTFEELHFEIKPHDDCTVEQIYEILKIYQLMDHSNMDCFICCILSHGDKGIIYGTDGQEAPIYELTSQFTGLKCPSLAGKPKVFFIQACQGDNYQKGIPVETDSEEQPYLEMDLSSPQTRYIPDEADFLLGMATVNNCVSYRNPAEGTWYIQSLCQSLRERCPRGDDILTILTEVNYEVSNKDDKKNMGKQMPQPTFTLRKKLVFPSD

Consider `CN1CCc2cc3c(c4c2C1Cc1ccccc1-4)OCO3` (configuration not stated), for which the compound was classed as inactive.

Consider `CC(Cc1ccc(O)cc1)NCC(O)c1ccc(O)c(O)c1` (configuration not stated), for which the outcome was inactive.
